Screening results as filed in PubChem.
Tb PGK inh – qHTS Assay to Find Inhibitors of Phosphoglycerate Kinase | PGK/GAPDH coupled, Kinase-Glo luminescence, 60 min | Potency, µM (titrated, usually from 57.5 µM), hits mostly inhibitors | 380,000 compounds, 0.043% hits | AID 602233, 2012; also: nearly all actives have a fitted effect of over 60% in size
Target sequence (P07378 whole entry, looked up): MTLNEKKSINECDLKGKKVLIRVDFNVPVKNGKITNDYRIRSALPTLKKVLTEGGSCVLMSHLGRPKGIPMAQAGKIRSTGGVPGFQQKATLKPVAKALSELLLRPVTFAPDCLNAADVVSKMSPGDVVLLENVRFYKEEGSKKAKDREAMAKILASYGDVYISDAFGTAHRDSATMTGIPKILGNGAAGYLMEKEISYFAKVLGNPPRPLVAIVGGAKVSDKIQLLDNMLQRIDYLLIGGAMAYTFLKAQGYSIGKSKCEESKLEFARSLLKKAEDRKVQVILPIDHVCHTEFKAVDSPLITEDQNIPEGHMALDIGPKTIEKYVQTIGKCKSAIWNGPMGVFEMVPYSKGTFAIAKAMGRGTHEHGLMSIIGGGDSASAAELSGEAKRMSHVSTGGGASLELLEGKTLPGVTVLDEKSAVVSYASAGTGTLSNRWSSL
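Luminescent ATP detection (Kinase-Glo Plus) follows a 60-minute room-temperature incubation, with wells lacking PGK as controls. Buffer: 100 mM TEA (pH 7.6), 5 mM MgCl2, 0.01% Tween-20. Coupling enzyme GAPDH (100 nM final) supplies unstable 1,3-BPG in-well.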
FEN1 inh – qHTS Assay for the Inhibitors of Human Flap endonuclease 1 (FEN1). P39748. Recombinant FEN1 flap cleavage, fluorescence, 15 min. Potency, µM (series often up to 114 µM), most hits filed as inhibitors. 390,000 compounds, 0.35% hits. AID 588795, 2011; also: nearly all actives have a fitted effect of over 65% in size
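Enzyme 10 nM, 15 min RT preincubation with compound; start with substrate 50 nM final; reads at 0 and 15 min; qHTS titration, four-parameter Hill fit.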
GRP78 ERSR act – qHTS for Inducers of the Endoplasmic Reticulum Stress Response (ERSR) in Human Glioma: qHTS. U87-MG GRP78 promoter luciferase reporter, 16 h. Potency, µM, most hits filed as activators. 420,000 compounds, 0.02% hits; also: series mostly up to about 76 µM; nearly all actives have a fitted effect of over 35% in size
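ERSR induction read as luciferase luminescence (Bright-Glo, 10 min at room temperature) in stably transfected human U87-MG glioma cells exposed to compounds for 16 h, using GRP78 as sensor.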
PI5P4K alpha inh – qHTS for Inhibitors of phosphatidylinositol 5-phosphate 4-kinase (PI5P4K); Phosphatidylinositol 5-phosphate 4-kinase type-2 alpha (Homo sapiens), P48426; PI5P4Kalpha enzyme, ADP-Glo luminescence, 60 min; active compounds read low; max response, %; 330,000 compounds, 1.2% hits; AID 652105, 2013; active = max response of -50% or lower; inconclusive = between -30% and -50%; inactive = -30% or higher; also: value at the top dose of about 77 µM
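Enzyme plus substrate dispensed, test compounds pinned in, then ATP (5 microM final) added. After 60 min at RT, ADP-Glo reagent 1 for 45 min and reagent 2 for 30 min preceded luminescence imaging.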
WRN inhibitor – qHTS for Inhibitors of WRN Helicase. Bifunctional 3'-5' exonuclease/ATP-dependent helicase WRN (Homo sapiens), Q14191. WRN helicase unwinding, fluorescent forked duplex, kinetic. Potency, µM (series often up to 114 µM), actives largely listed as inhibitors. 360,000 compounds, 0.46% hits; also: nearly all actives have a fitted effect of over 55% in size
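Primary qHTS, 1536-well format. 20 nM WRN + compound, 15 min RT; start with 100 nM forked fluorophore/quencher duplex, 2 mM ATP (final); kinetic read ex 525/em 598 nm.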
Pin1 inhibitor – qHTS Assay to Find Inhibitors of Pin1. AID 504891, 2011. 390,000 compounds, 0.009% hits. Potency, µM (highest dose often 115 µM), hits mostly inhibitors. Pin1 FP peptide displacement, HiFluor488, 10 min. Peptidyl-prolyl cis-trans isomerase NIMA-interacting 1 (Homo sapiens), Q13526; active = well fitted inhibition curve with a large enough effect in the polarisation, with a control signal flat, not every such curve was filed as active; inconclusive = small, poorly fitted or top-dose-only effect, or effect the other way, or a change in a side signal; inactive = no such curve, though single readings can be large or run the other way; the % refers to the polarisation
Hits are given with their value; . = inactive; ? = inconclusive; / = not tested or not shown; [ ] = remark or other dose. The list is not random: actives were taken first. Their share in the collection is about 1.3%. Unless noted, calls follow the shape of the dose curve; as a rule, active = well fitted curve in the direction sought with a large enough effect; inconclusive = small, poorly fitted or top-dose-only effect, or another doubt; inactive = no such curve, though single readings can be large; an effect the other way counts as inactive or inconclusive.

SMILES	Tb PGK inh	FEN1 inh	GRP78 ERSR act	PI5P4K alpha inh	WRN inhibitor	Pin1 inhibitor
CCn1c(CSc2nc3ccccc3s2)nnc1SCC(=O)c1ccc(Cl)cc1	.	.	.	-51	79µM	.
O=C(O)c1ccc(/C=N/NC(=O)c2ccc(CN3c4cccc5cccc(c45)S3(=O)=O)cc2)cc1	?	?	.	-54	?	/
CCOC(=O)COc1ccccc1/C=C\[N+](=O)[O-]	.	.	.	.	32µM	.
Cc1ccc(C2C(C(=O)c3cc4ccccc4o3)=C(O)C(=O)N2c2cc(C)on2)cc1 (stereo not given)	.	.	.	-52	.	.
CO[C@]1(NC(=O)Cc2cccs2)C(=O)N2C(C(=O)O)=CC(COC(N)=O)S[C@H]21 (stereo not given in full)	/	/	.	/	/	/
CC(/C=N/NC(=O)c1ccc(CN2c3cccc4cccc(c34)S2(=O)=O)cc1)c1ccccc1 (stereo not given)	.	.	.	?	.	.
COc1cc2nc(N3CCNCC3)nc(N)c2cc1OC	.	56µM	.	?	?	?
O=S(=O)(/N=C(/Sc1ccc(Cl)cc1)c1ccccc1)c1ccccc1	/	79µM	.	/	/	.
O=C(OCc1nnc(-c2ccccc2)o1)c1ccc([N+](=O)[O-])o1	.	?	.	.	.	.
O=[N+]([O-])c1cccc(C=NN=C2c3ccccc3-c3ccccc32)c1	.	.	.	.	.	.
CCC(=O)C(Cc1ccccc1)(Cc1ccccc1)CC(C)N(C)C (stereo not given)	/	/	.	/	/	/
CSc1ccc(C2C(C#N)=C(N)Oc3c2ccc(=O)c2c(C)oc(C)c32)cc1 (stereo not given)	.	?	.	-65	?	.
COC(=O)CC1C(=O)NCCN1C(=O)CN1Cc2ccccc2OC(c2ccccc2)C1 (stereo not given)	/	/	.	/	/	/
CC(=O)c1ccc(F)c(-c2cc(C)cc3c2OC(CNC(=O)C[C@@H]2C[C@@H](C)NC(=S)N2)C3)c1 (stereo not given in full)	/	/	.	/	/	/
CC(C)N1C[C@@H](Sc2ccccn2)C[C@H]1C(=O)Nc1ccc2c(c1)Nc1ccccc1CC2	/	/	.	/	/	/
O=C(CN1Cc2ccccc2OC(c2ccccc2F)C1)NC(c1ccccn1)C(F)(F)F (stereo not given)	/	/	.	/	/	/
O=C(c1ccco1)N(Cc1cc2cc3c(cc2nc1N1CCOCC1)CCC3)CC1CCCO1 (stereo not given)	/	/	.	/	/	/
COc1cccc2c1-c1c(O)cccc1C2=O	.	.	.	.	.	?
COc1ccccc1C(=O)Nc1nc2ccccc2[nH]1	7.9µM	.	.	?	.	.
COc1ccc2nc(C)cc(N/N=C/c3ccccc3)c2c1	.	35µM	.	.	?	.
COCc1c(C(=O)N2CCN(C(C)C)CC2)cnn1-c1nccc(-c2cc(C)sc2C)n1	/	/	.	/	/	/
CC(=O)N1CCc2c(sc(NC(=O)CSc3ccc(C)cc3)c2-c2nc3ccccc3s2)C1	.	.	.	/	/	.
CC(C)(O)C1Cc2cc(/C=C/C(=O)O)c(O)cc2O1 (stereo not given)	.	.	.	-66	.	.
Cc1ccc(NC(=O)c2cccc(NC(=O)/C=C/c3ccco3)c2)cc1C	.	.	.	-64	.[11.6 µM]	.
O=C(Cc1ccc(-n2cccc2)cc1)NC1CCCCC1	.	.	.	.	.	.
SMILES	Tb PGK inh	FEN1 inh	GRP78 ERSR act	PI5P4K alpha inh	WRN inhibitor	Pin1 inhibitor
COc1ccccc1C1CN(Cc2cccc(C)n2)Cc2ccccc2O1 (stereo not given)	/	/	.	/	/	/
CCCNC(=O)Cn1sc2nc(C)cc(C)c2c1=O	.	50µM	.	-83	.[11.6 µM]	.
O/C=c1\ccc2cccc3nc(C(F)(F)F)nc1c23	.	79µM	.	?	79µM	/
COc1c(O)c(=O)n2c3ccccc3c3ccnc1c32	.	11µM	.	.	.	.
O=C(COC(=O)CCN1C(=O)/C(=C\C=C\c2ccccc2)SC1=S)Nc1cc(F)ccc1F	.	.	.	-51	.	?
O=C(CNC(=O)c1ccco1)N/N=C/c1ccc(O)c([N+](=O)[O-])c1	.	.	.	.	.	.
